From PubChem BioAssay (Tox21)
Values joined by “and” are separate entries in the source; they are usually repeats but may differ in a detail not shown here. Equal values may be shown once. Records with an inconclusive call do not appear. Where a call stands in place of a potency, no number is given. The source holds several records for some structures; these can differ, active in one and inactive in another. Active and inactive are the calls of the source. Calls come from the whole dose curve; as a rule, active = well fitted curve in the direction sought with a large enough effect in the repeat runs; inconclusive = weak or mixed curves; inactive = no such curve, though single readings can be large; an effect the other way counts as inactive or inconclusive.

Tests used:
[1] = target: Cytochrome P450 2C19 (Homo sapiens) (UniProt P33261); experiment: Cytochrome P450 Family 2 Subfamily C Member 19 (CYP2C19) small molecule antagonists: luciferase reporter qHTS assay (AID 1671197); conditions: P450-Glo CYP2C19 enzyme, luciferin luminescence, 1 h; series mostly up to 115 µM; note: nearly all actives have a fitted effect of over 65% in size
Summary of the method: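 Enzyme-substrate mix with proluciferin substrate (P450-Glo CYP2C19 system) preincubated with compounds 10 min at room temperature; NADPH regeneration solution added, 37C for 1 h; detection reagent stops reaction, luminescence read after 20 min. Ketoconazole positive control.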

[2] = target: Cytochrome P450 2C9 (Homo sapiens) (UniProt P11712); experiment: Cytochrome P450 Family 2 Subfamily C Member 9 (CYP2C9) small molecule antagonists: luciferase reporter qHTS assay (AID 1671198); conditions: P450-Glo CYP2C9 enzyme assay, luciferin luminescence; series mostly up to 115 µM; note: nearly all actives have a fitted effect of over 50% in size
Summary of the method: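 CYP2C9 activity was measured with a P450-Glo proluciferin substrate. Enzyme–substrate mix was held with compound for 10 min at room temperature, then NADPH regeneration solution was added for 1 h at 37C. Luciferin product was read as luminescence.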

[3] = target: Cytochrome P450 1A2 (Homo sapiens) (UniProt P05177); experiment: Cytochrome P450 Family 1 Subfamily A Member 2 (CYP1A2) small molecule antagonists: luciferase reporter qHTS assay (AID 1671199); conditions: P450-Glo CYP1A2 enzyme, luciferin luminescence, 1 h; series mostly up to 115 µM; note: nearly all actives have a fitted effect of over 50% in size
Summary of the method: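 P450-Glo CYP1A2, 1536-well qHTS: enzyme/proluciferin substrate + cpd (DMSO), 10 min RT; NADPH regen, 1 h RT; detection reagent, 20 min; luminescence, RLU.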

[4] = target: Voltage-gated inwardly rectifying potassium channel KCNH2 (Homo sapiens) (UniProt Q12809); experiment: Human Ether-a-go-go-Related Gene (hERG) channel small molecule antagonists: fluorescence cell-based qHTS assay (AID 1671200); conditions: hERG-U2OS cells, FluxOR thallium flux fluorescence; series mostly up to 76.8 µM; note: nearly all actives have a fitted effect of over 50% in size
Summary of the method: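 hERG-U2OS cells plated overnight at 37 C, loaded with FluxOR II dye 1 h at RT in dark; after 10 min, thallium stimulus added. Fluorescence (480/540 nm) read kinetically for 2 min at 1 s intervals.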

[5] = target: Cytochrome P450 3A4 (Homo sapiens) (UniProt P08684); experiment: Cytochrome P450 Family 3 Subfamily A Member 4 (CYP3A4) small molecule antagonists: luciferase reporter qHTS assay (AID 1671201); conditions: P450-Glo CYP3A4 enzyme, luciferin luminescence, 1 h; series mostly up to 115 µM; note: nearly all actives have a fitted effect of over 50% in size
Summary of the method: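 P450-Glo CYP3A4 luminescent assay: compounds preincubated 10 min at room temperature with enzyme and proluciferin substrate, NADPH regeneration added, 1 h room-temperature reaction, stopped with luciferin detection reagent; luminescence read after 20 min. Ketoconazole positive control.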
Potency is the fitted concentration of half-maximal effect.

Chain of Cytochrome P450 1A2 (Homo sapiens) (P05177 whole entry, looked up): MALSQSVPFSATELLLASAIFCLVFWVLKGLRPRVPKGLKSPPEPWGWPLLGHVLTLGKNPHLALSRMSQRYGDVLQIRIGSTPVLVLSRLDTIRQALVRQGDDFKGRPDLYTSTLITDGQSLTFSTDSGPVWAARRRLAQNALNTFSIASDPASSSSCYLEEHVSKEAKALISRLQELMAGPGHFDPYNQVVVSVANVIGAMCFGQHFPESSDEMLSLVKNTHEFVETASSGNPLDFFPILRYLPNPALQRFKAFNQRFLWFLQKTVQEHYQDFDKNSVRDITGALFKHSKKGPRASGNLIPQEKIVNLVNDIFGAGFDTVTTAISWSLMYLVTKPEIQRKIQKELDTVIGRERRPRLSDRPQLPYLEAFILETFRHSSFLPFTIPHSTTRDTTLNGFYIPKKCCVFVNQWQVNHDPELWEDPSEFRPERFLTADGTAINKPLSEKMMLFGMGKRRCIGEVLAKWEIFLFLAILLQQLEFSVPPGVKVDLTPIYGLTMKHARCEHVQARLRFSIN
Chain of Cytochrome P450 2C19 (Homo sapiens) (P33261 whole entry, looked up): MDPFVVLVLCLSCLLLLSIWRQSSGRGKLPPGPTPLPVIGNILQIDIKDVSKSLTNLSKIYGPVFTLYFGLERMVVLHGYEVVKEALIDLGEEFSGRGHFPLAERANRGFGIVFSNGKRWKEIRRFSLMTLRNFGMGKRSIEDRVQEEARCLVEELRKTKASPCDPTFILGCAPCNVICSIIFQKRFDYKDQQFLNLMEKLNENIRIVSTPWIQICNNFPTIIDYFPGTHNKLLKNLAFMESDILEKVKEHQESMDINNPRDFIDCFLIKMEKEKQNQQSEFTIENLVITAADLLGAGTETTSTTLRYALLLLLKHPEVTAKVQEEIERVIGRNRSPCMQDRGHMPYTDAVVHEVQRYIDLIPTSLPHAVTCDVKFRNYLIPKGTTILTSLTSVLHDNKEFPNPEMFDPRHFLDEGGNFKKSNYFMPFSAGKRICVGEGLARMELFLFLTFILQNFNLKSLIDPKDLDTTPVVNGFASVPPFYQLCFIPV
Chain of Cytochrome P450 3A4 (Homo sapiens) (P08684 whole entry, looked up): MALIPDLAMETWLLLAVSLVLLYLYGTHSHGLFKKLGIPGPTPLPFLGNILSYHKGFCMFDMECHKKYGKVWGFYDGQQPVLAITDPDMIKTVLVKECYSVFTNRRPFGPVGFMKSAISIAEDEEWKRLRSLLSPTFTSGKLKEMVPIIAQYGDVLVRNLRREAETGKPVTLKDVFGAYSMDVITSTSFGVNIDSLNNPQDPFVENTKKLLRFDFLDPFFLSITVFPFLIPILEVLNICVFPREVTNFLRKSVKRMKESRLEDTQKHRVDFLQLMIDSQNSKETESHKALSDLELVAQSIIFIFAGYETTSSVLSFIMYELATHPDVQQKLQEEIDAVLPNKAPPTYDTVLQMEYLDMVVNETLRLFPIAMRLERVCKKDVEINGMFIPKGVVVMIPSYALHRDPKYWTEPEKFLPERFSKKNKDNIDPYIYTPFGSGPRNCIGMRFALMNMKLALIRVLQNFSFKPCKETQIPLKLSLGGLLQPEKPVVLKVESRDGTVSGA
Chain of Cytochrome P450 2C9 (Homo sapiens) (P11712 whole entry, looked up): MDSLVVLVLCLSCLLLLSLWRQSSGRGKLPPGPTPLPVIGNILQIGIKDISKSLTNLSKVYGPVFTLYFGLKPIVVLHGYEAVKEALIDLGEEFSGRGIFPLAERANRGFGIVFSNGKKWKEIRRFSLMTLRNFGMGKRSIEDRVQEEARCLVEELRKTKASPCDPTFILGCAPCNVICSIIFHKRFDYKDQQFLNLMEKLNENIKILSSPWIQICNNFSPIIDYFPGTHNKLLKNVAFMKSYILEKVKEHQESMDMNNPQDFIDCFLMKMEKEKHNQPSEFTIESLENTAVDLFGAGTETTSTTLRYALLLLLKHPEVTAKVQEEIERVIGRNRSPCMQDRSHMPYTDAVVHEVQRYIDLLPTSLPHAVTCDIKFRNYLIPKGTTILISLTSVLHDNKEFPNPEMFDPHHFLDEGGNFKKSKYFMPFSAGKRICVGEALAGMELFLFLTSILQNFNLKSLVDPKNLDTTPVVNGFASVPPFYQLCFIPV
Chain of Voltage-gated inwardly rectifying potassium channel KCNH2 (Homo sapiens) (Q12809 whole entry, looked up): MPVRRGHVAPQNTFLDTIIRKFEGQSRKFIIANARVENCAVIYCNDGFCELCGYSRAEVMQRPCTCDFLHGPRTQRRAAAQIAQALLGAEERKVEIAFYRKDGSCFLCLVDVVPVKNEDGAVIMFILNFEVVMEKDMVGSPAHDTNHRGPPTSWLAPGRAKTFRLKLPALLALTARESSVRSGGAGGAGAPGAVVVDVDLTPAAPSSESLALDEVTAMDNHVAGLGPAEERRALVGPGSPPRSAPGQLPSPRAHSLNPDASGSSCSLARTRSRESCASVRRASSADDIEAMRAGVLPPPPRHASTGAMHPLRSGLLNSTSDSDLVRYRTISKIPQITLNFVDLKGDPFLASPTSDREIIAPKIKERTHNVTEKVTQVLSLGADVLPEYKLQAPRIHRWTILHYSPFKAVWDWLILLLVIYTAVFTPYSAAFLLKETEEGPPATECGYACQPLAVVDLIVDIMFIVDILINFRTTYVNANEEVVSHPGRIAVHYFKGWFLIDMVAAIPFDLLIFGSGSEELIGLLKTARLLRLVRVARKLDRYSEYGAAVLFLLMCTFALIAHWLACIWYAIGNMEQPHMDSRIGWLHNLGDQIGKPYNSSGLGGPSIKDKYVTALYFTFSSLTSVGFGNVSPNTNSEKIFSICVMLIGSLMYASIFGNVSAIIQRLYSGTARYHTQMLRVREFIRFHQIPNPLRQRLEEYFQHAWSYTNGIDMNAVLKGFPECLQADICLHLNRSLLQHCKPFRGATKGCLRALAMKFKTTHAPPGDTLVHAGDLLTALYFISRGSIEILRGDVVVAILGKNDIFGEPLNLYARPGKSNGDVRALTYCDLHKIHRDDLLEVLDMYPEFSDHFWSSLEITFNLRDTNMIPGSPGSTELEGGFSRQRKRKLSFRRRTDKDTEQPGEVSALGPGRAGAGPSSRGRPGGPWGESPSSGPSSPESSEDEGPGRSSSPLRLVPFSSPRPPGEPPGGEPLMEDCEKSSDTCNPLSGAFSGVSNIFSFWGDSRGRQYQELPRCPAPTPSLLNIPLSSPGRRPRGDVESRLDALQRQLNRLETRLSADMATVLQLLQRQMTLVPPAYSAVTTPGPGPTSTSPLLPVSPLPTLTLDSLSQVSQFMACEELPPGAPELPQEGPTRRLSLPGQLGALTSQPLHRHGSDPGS

SMILES | Potency [1] | Potency [2] | Potency [3] | Potency [4] | Potency [5]
O=C1CCc2ccccc2O1 | 31.9 µM (active) and inactive | inactive | inactive | inactive | inactive
Cc1ccc2c(c1)C(=O)OC2=O | inactive | inactive | inactive | inactive | inactive
C=C[Si](OCCOC)(OCCOC)OCCOC | inactive | inactive | inactive | inactive | 20.1 µM (active) and 31.7 µM (active)
c1ccc2c(c1)[nH]c1ccccc12 | 7.83 µM (active) and 7.96 µM (active) | inactive | 2.21 µM (active) and 2.24 µM (active) | inactive | inactive
O=Cc1ccccc1C=O | inactive | 35.6 µM (active) and inactive | 63.3 µM (active) and inactive | inactive | inactive
CCCCCCCCCCCCO | 31.3 µM (active) | inactive and 22.2 µM (active) | inactive and 27.9 µM (active) | inactive | inactive
COC(=O)CC(=O)OC | 41.6 µM (active) and inactive | inactive | inactive | inactive | inactive and 63.3 µM (active)
CCCN1C=CN(C)C1 | inactive | inactive | inactive | inactive | inactive
CCCCCC1C(=O)CCC1CC(=O)OC (stereo not drawn) | 993 nM (active) and 3.56 µM (active) | 24.9 µM (active) and 31.7 µM (active) | 28 µM (active) and 28.3 µM (active) | inactive | inactive
CCc1cccc2c3c([nH]c12)C(CC)(CC(=O)O)OCC3 (stereo not drawn) | 39.8 µM (active) | 31.6 µM (active) and 34.7 µM (active) | inactive | inactive | inactive
C[N+](C)(C)CCO | inactive | inactive |  | inactive | 
Cc1ccc(S(=O)(=O)O)cc1C | inactive | inactive | inactive | inactive | inactive
CCCOCCO | inactive | inactive | inactive | inactive | inactive
Nc1ccc2c(c1)C(=O)c1ccccc1C2=O | 8.78 µM (active) and 35.6 µM (active) | 19.6 µM (active) and 22.4 µM (active) | 220 nM (active) and 252 nM (active) | inactive | 1.24 µM (active) and 1.78 µM (active)
ClC/C=C/CCl | inactive | inactive | inactive | inactive | inactive
c1ccc2c(c1)ccc1ncccc12 | 35.3 µM (active) and 79.6 µM (active) | inactive | 4.45 µM (active) and 7.1 µM (active) | inactive | 62.8 µM (active)
Cc1ccc(/C(=C\CN2CCCC2)c2ccccn2)cc1 | inactive | inactive | inactive | 18.3 µM (active) and 10.7 µM (active) | inactive
Nc1ccc(N)c(Cl)c1 | 3.17 µM (active) and 5.03 µM (active) | 8.92 µM (active) and 8.94 µM (active) | 39.8 µM (active) and 35.6 µM (active) | inactive | 2.51 µM (active) and 5.64 µM (active)
Cc1ccc(C)c(O)c1 | 30.9 µM (active) and inactive | inactive | 30.9 µM (active) and 41.1 µM (active) | inactive | inactive

SMILES | Potency [1] | Potency [2] | Potency [3] | Potency [4] | Potency [5]
C=C1C[C@H]2[C@@H]3C=C(C)C4=CC(=O)CC[C@]4(C)[C@H]3CC[C@]2(C)[C@@]1(OC(C)=O)C(C)=O | 28.9 µM (active) and 9.77 µM (active) | 22.9 µM (active) and 17.4 µM (active) | inactive | inactive | inactive
Cc1ccc(C(C)(C)C)cc1 | inactive | inactive | inactive | inactive | inactive
COCCOCCOCCO | inactive | inactive | inactive | inactive | inactive
Clc1ccc(Sc2cc(Cl)c(Cl)cc2Cl)cc1 | 6.92 µM (active) and 3.17 µM (active) | inactive | 11 µM (active) and 3.99 µM (active) | inactive | inactive
C=CCOC(=O)C(=C)C | inactive | inactive | inactive | inactive | inactive
C1COCCN1 | inactive | inactive | inactive | inactive | inactive
Nc1cc(Cl)c(N)c(Cl)c1 | 8.86 µM (active) and 71 µM (active) | 15.8 µM (active) and 39.9 µM (active) | 15.8 µM (active) and 35.6 µM (active) | inactive | 3.14 µM (active) and 17.8 µM (active)
O=C(O)CCCC(=O)O | 22 µM (active) and inactive | 39.2 µM (active) and inactive | 34.9 µM (active) and inactive | inactive | inactive
CC1(C)O[C@@H]2C[C@H]3[C@@H]4C[C@H](F)C5=CC(=O)C=C[C@]5(C)[C@@]4(F)[C@@H](O)C[C@]3(C)[C@]2(C(=O)CO)O1 | inactive | 39.9 µM (active) | inactive | inactive | 20 µM (active) and 3.89 µM (active)
O=C(O)c1ccc(O)cc1 | inactive | inactive | inactive | inactive | inactive
CCOC(=O)C(C)Oc1ccc(Oc2cnc3cc(Cl)ccc3n2)cc1 (stereo not drawn) | 33.3 µM (active) | 23.6 µM (active) | 52.8 µM (active) | 15.9 µM (active) and 18.3 µM (active) | inactive
C1CN(SSN2CCOCC2)CCO1 | 35.2 µM (active) and 35.6 µM (active) | 39.5 µM (active) and 28.3 µM (active) | 62.6 µM (active) and 39.9 µM (active) | inactive | inactive
CC(C)[C@@H]1CC[C@@H](C)CC1=O | 31.7 µM (active) and inactive | inactive | 30.9 µM (active) | inactive | inactive
CC/C=C\C/C=C\C/C=C\CCCCCCCC(=O)O | 31.4 µM (active) | 35.3 µM (active) and 39.9 µM (active) | inactive | inactive | inactive and 39.9 µM (active)
C=CN1CCCC1=O | inactive | inactive | inactive | inactive | inactive
Oc1ccc(C(c2ccc(O)cc2)C(Cl)(Cl)Cl)cc1 | 17.8 µM (active) and 20 µM (active) | 22.4 µM (active) and 12.6 µM (active) | inactive | inactive | 17.8 µM (active) and 20 µM (active)
CC(=O)OC(C)C | inactive | inactive | inactive | inactive | inactive
CC(=O)O[C@]1(C(C)=O)CC[C@H]2[C@@H]3C=C(C)C4=CC(=O)CC[C@]4(C)[C@H]3CC[C@@]21C | 7.1 µM (active) and 6.92 µM (active) | 7.96 µM (active) and 8.71 µM (active) | inactive | inactive | inactive
Nc1cc([N+](=O)[O-])ccc1C(=O)O | inactive | inactive | inactive | inactive | inactive
